Results taken from the supplement of paper PMC13380429.
A number with no mark means an inactive call.

These compounds were tested on Vero E6 infected with SARS-CoV-2 (assay: inhibition of SARS-CoV-2 cytopathic effect; higher = more antiviral protection, active = above 15). Conditions: 1 nM; 48 h.

SMILES | inhibition of SARS-CoV-2 cytopathic effect [%]
CO[C@H]1C[C@@H]2CC[C@@H](C)[C@@](O)(O2)C(=O)C(=O)N2CCCC[C@H]2C(=O)O[C@H]([C@H](C)C[C@@H]2CC[C@@H](O)[C@H](OC)C2)CC(=O)[C@H](C)/C=C(\C)[C@@H](O)[C@@H](OC)C(=O)[C@H](C)C[C@H](C)/C=C/C=C/C=C/1C [sirolimus] | -1.48
Cl/C=C\C[N+]12CN3CN(CN(C3)C1)C2 [1-((Z)-3-chloroallyl)-1,3,5,7-tetraazaadamantan-1-ium] | 0
Nc1nc2cc(-c3ccc4ncc(C(=O)N5CCOCC5)n4c3)ccc2o1 | 0.78
C[C@@H](O)[C@H]1C(=O)N2C(C(=O)O)=C(S[C@@H]3CN[C@H](C(=O)N(C)C)C3)[C@H](C)[C@H]12 [meropenem] | 0.11
CC(C)=CCC/C(C)=C/CC/C(C)=C/CC[C@]1(C)CCc2cc(O)cc(C)c2O1 [delta-tocotrienol] | 0.39
Cc1cccc(/C=N/Nc2cc(N3CCOCC3)n3nc(-c4ccncc4)cc3n2)c1 | 1.37
CN1CCN(CCCN2c3ccccc3Sc3ccc(S(=O)(=O)N(C)C)cc32)CC1 [thioproperazine] | 0.81
CN1CCN(C(=O)c2nc3ccc(Cl)cc3[nH]2)CC1 | -2
Cc1cc(C(=O)Nc2nc3cccc(Cl)c3n2[C@@H]2CCCCN(C(=O)/C=C/CN(C)C)C2)ccn1 | 2.52
COc1ccc(COc2cc3oc(=O)c4cc(C(C)O)ccc4c3cc2OC)cc1 (stereo not given) [palomid-529] | 0.28
O=C1NC(=O)/C(=C/c2ccc3nccc(-c4ccncc4)c3c2)S1 | -0.58
NCCCCN [putrescine] | 2.4
N=C(N)NS(=O)(=O)c1ccc(N)cc1 [sulfaguanidine] | 1.47
C=CC(=O)Nc1cc(Nc2nccc(-c3c[nH]c4ccccc34)n2)c(OC)cc1N(C)CCN(C)C | -3.07
CC(=O)OCC(=O)[C@@]1(O)[C@@H](C)C[C@H]2[C@@H]3CCC4=CC(=O)C=C[C@]4(C)[C@@]3(F)[C@@H](O)C[C@@]21C [betamethasone-acetate] | -1.36
Nc1nc(OCc2ccccc2)c2nc[nH]c2n1 [O6-benzylguanine] | 2.66
CC(C)C[C@H](NC(=O)[C@@H](COC(C)(C)C)NC(=O)[C@H](Cc1ccc(O)cc1)NC(=O)[C@H](CO)NC(=O)[C@H](Cc1c[nH]c2ccccc12)NC(=O)[C@H](Cc1cnc[nH]1)NC(=O)[C@@H]1CCC(=O)N1)C(=O)N[C@@H](CCCNC(=N)N)C(=O)N1CCC[C@H]1C(=O)NNC(N)=O [goserelin-acetate] | 1.97
CS(=O)(=O)c1ccc(-c2cnc(N)c(C(=O)Nc3ccccc3)n2)cc1 | 1.3
CO[C@@H](C)Cn1c(=O)n(C)c2cnc3ccc(-c4cncc(C(C)(C)O)c4)cc3c21 | 0.62
C[C@H](Nc1cc2c(-c3ccc4c(c3)OCO4)noc2cn1)c1ccccc1 | 0.3

SMILES | inhibition of SARS-CoV-2 cytopathic effect [%]
CCC(Cc1c(I)cc(I)c(N)c1I)C(=O)O (stereo not given) [iopanic-acid] | 2.78
Cc1cc(C(C)(C)C)c(O)c(C)c1CC1=NCCN1 [oxymetazoline] | 0.98
CC(C)NC[C@@H](O)COc1ccc(CC(N)=O)cc1 (racemic) [atenolol-(+/-)] | -2.25
COC(=O)/C=C/c1cccc(N(Cc2ccc(-c3ccc(N(C)C)cc3)cc2)C(=O)C2CCCCC2)c1 [fexaramine] | -0.19
N[C@@H](Cc1ccc(O)cc1)C(=O)NCC(=O)NCC(=O)O | 1.38
CSc1ccc2c(c1)[C@H](N1CCN(C)CC1)Cc1ccccc1S2 (racemic) [metitepine] | 0.91
Cc1ccccc1-c1cc(N2CCN(C)CC2)ncc1N(C)C(=O)C(C)(C)c1cc(C(F)(F)F)cc(C(F)(F)F)c1 [netupitant] | 0.76
COc1ccc2cc(-c3nc(-c4ccc([S+](C)[O-])cc4)[nH]c3-c3ccncc3)ccc2c1 (stereo not given) [tie2-kinase-inhibitor] | 5.39
COc1cc2c(Oc3ccc(NC(=O)C4(C(=O)Nc5ccc(F)cc5)CC4)cc3F)ccnc2cc1OCCCN1CCOCC1 [foretinib] | -0.07
CCC(=O)O[C@H]1[C@H](O[C@@H]2[C@@H](C)[C@H](O[C@H]3C[C@@](C)(OC)[C@@H](O)[C@H](C)O3)[C@@H](C)C(=O)O[C@H](CC)[C@@](C)(O)[C@H](O)[C@@H](C)C(=O)[C@H](C)C[C@@]2(C)O)O[C@H](C)C[C@@H]1N(C)C [erythromycin-estolate] | -0.2
O=C(/C=C/c1ccc(O)cc1)c1ccc(O)cc1O [isoliquiritigenin] | -2.47
NS(=O)(=O)c1cc2c(cc1Cl)NC(C(Cl)Cl)NS2(=O)=O (stereo not given) [trichlormethiazide] | -3.15
O=C(O)c1cc(N2N=C(C(F)(F)F)/C(=C/c3ccc(-c4ccccc4)o3)C2=O)ccc1Cl | 0.12
CC[C@H](CO)Nc1nc(Nc2cccc(-c3ccccn3)c2)c2ncn(C(C)C)c2n1 | -2.32
Cc1ccc(OCCSc2ncccn2)c(Br)c1 | -2.86
C/C(O)=C(\C#N)C(=O)Nc1cc(Br)ccc1Br | 0.38
Cc1cc(=O)n(-c2ccccc2)n1C [phenazone] | 1.97
C=CCN1CC[C@]23c4c5ccc(O)c4O[C@H]2/C(=N/NC(=O)c2ccccc2)CC[C@@]3(O)[C@H]1C5 [naloxone-benzoylhydrazone] | -0.04
O=[N+]([O-])C(Br)(CO)CO [bronopol] | -0.93
C=CCOc1ccccc1OCC(O)CNC(C)C (stereo not given) [oxprenolol] | 1.58
